Screening data deposited in PubChem by The Scripps Research Institute Molecular Screening Center.
Rows were chosen to be rich in hits. Some 2.8% of all compounds tested hit in one or more screens of this group.
MsrA inhibitor: bovine MsrA inhibition; purified bovine MsrA, absorbance read-out; inhibition, % at 15.5 µM; 0.75% of 360,000 active;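 also: 0% = vehicle wells with enzyme and 100% = reference inhibitor wells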
rCAG RNA binder: binds r(CAG) RNA repeats; r(CAG) RNA repeat, TO-PRO-1 dye displacement fluorescence; inhibition, % at 3 µM; 1.3% of 370,000 active; AID 651821;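 active = inhibition above the plate cutoff, the mean of all test compounds on that plate plus 3 SD, cut at about 35% in these data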;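 also: 0% = DMSO alone and 100% = 100 µM mitoxantrone as full dye displacement; higher means more dye released from RNA so lower well fluorescence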
MsrA act: activators of bovine methionine sulfoxide reductase A | purified bovine MsrA, absorbance read-out | activation, % at 10.6 µM | AID 602163 | 0.3% of 360,000 active; in the data active = activation above about 7.5%;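 also: 0% = vehicle and 100% = reference activator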
sPLA2-III inh: Blocks human group III sPLA2 activity; Q9NZ20; QFRET BODIPY PC-A2 liposome hydrolysis, fluorescence; inhibition, % at 12.2 µM; 0.56% of 370,000 active; AID 743126;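 active = inhibition above mean plus 3 SD of compounds lying within the high and low control bounds, cut at about 19% in these data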;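 also: 0% = median of test compound wells and 100% = no enzyme DMSO wells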
Target sequence (Q9NZ20 whole entry, looked up): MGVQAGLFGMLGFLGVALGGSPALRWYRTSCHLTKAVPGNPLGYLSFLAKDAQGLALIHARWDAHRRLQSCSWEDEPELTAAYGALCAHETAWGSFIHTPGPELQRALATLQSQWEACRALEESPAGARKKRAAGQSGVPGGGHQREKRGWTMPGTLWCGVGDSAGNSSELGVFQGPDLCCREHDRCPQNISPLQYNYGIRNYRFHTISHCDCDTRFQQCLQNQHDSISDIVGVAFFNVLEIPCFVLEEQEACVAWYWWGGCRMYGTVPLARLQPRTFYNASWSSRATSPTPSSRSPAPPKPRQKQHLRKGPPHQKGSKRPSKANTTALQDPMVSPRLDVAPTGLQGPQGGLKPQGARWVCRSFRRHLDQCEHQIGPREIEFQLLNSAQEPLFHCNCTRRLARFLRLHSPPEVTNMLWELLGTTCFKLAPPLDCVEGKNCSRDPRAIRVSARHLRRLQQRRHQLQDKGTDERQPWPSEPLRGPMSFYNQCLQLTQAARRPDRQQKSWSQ
MsrA conf: confirmation of bovine MsrA inhibitors. 41% of 2,300 active. AID 651822. shares compounds with MsrA inhibitor. inhibition, % at 15.5 µM. purified bovine MsrA, absorbance read-out;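 also: coupled to thioredoxin reductase with NADPH and selenocystamine and DMSO as substrate; 0% = vehicle only and 100% = full effect of reference inhibitor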
An asterisk follows results filed as active. Rule as the data show it, unless noted: active = inhibition above about 4.5%; inactive = the rest.

How did COc1ccccc1/C=C/C=N/NC(=O)c1ccc(=O)n(C)c1 do in these assays?
MsrA inhibitor: 8.1*; rCAG RNA binder: 4; MsrA act: -12; sPLA2-III inh: 14; MsrA conf: 6.9*

Results for O=C(N/N=C\c1ccc[nH]1)c1cncc(Br)c1 ?
MsrA inhibitor: 5.1*; rCAG RNA binder: 1; MsrA act: -1; sPLA2-III inh: 1; MsrA conf: 4.6*

What do the screens show for `CCOc1ccc(-c2nnc(-c3ccncc3)o2)cc1OCC`?
MsrA inhibitor: 4.9*; rCAG RNA binder: -4; MsrA act: -4; sPLA2-III inh: -1; MsrA conf: 2

Results for CCN(CC)C(=O)c1ccc2nc3ccccc3nc2c1 ?
MsrA inhibitor: 5.6*; rCAG RNA binder: -4; MsrA act: -4; sPLA2-III inh: 2; MsrA conf: 2

What do the screens show for `COc1ccc(O)c(/C=N/Nc2nc3ccccc3[nH]2)c1`?
MsrA inhibitor: 5.8*; rCAG RNA binder: 6; MsrA act: -2; sPLA2-III inh: 10; MsrA conf: 4

Results for COc1nc(NCCN2CCOCC2)nc(Nc2ccc([N+](=O)[O-])cc2)n1 ?
MsrA inhibitor: 4.8*; rCAG RNA binder: 9; MsrA act: -13; sPLA2-III inh: -3; MsrA conf: 3

Results for CCCCCOP(=O)(c1ccccc1)c1ccccc1 ?
MsrA inhibitor: 0; rCAG RNA binder: -13; MsrA act: -4; sPLA2-III inh: -7

Results for CNc1cncc(-c2cccc(NS(C)(=O)=O)c2)n1 ?
MsrA inhibitor: 5.8*; rCAG RNA binder: 1; MsrA act: -2; sPLA2-III inh: 2; MsrA conf: 4

Results for CCS(=O)(=O)Nc1cccc(C2=NN(C(=O)c3ccco3)C(c3ccco3)C2)c1 (configuration not stated) ?
MsrA inhibitor: 3; rCAG RNA binder: 15; MsrA act: -3; sPLA2-III inh: -10

How did O=C(Nc1ccc(F)cc1)C(c1ccnc2ccccc12)N1CCN(c2cccc(C(F)(F)F)n2)CC1 (configuration not stated) do in these assays?
MsrA inhibitor: 0; rCAG RNA binder: 8; sPLA2-III inh: -13

Results for CCc1nnc(NC(=O)CSc2nnc(CNc3ccc(Cl)cc3)o2)s1 ?
MsrA act: -5

Results for CCOc1ccc(S(=O)(=O)N(CC(=O)N2CCc3ccccc32)Cc2ccco2)cc1 ?
MsrA inhibitor: 2; rCAG RNA binder: 0; MsrA act: 0; sPLA2-III inh: 3

How did CC(=O)NN1C(=O)c2ccccc2NC1c1ccc(N(C)C)cc1 (configuration not stated) do in these assays?
MsrA inhibitor: 6.3*; rCAG RNA binder: 1; MsrA act: -7; sPLA2-III inh: 12; MsrA conf: 1

What do the screens show for `COc1ccccc1NC(=O)Nc1nc(C(N)Cc2ccccc2)cs1` (configuration not stated)?
MsrA inhibitor: 1; rCAG RNA binder: 16; MsrA act: -3; sPLA2-III inh: 15

Results for COc1ccc(-c2csc(C)n2)cc1OC ?
MsrA inhibitor: -1; rCAG RNA binder: -4; MsrA act: -4; sPLA2-III inh: 2

Results for CC(=O)Nc1c(C(=O)O)oc2ccccc12 ?
MsrA inhibitor: 0; rCAG RNA binder: -2; MsrA act: 2; sPLA2-III inh: 1

What do the screens show for `COc1cc(/C=C(/C(=O)c2cccs2)c2nc3ccccc3[nH]2)cc(OC)c1O`?
MsrA inhibitor: 5.5*; rCAG RNA binder: 10; MsrA act: -6; sPLA2-III inh: -1; MsrA conf: 4

What do the screens show for `O=C1/C(=C/c2ccccn2)SC(=S)N1c1ccc(O)cc1`?
MsrA inhibitor: 2; rCAG RNA binder: 3; MsrA act: -5; sPLA2-III inh: -5

How did O=C(NC(=S)NCCCN1CCOCC1)c1cccc2ccccc12 do in these assays?
MsrA inhibitor: 9.4*; rCAG RNA binder: -4; MsrA act: -9; sPLA2-III inh: 10; MsrA conf: 3

How did CC(CNC(=O)COc1ccccc1)OC(=O)Nc1ccc(Cl)c(Cl)c1 (configuration not stated) do in these assays?
MsrA inhibitor: 0; rCAG RNA binder: 2; MsrA act: -11; sPLA2-III inh: -8

Results for NC(=S)NC(=O)c1ccccc1 ?
MsrA inhibitor: 1; rCAG RNA binder: -7; MsrA act: -6; sPLA2-III inh: 16

Results for COc1ccc(-c2cc(C(=O)Nc3c(F)cc(F)cc3Br)no2)cc1 ?
MsrA inhibitor: 1; rCAG RNA binder: 5; MsrA act: -4; sPLA2-III inh: -4

Results for O=[N+]([O-])c1ccc(N=NN(CCO)CCO)cc1 ?
MsrA inhibitor: 5.3*; rCAG RNA binder: -3; MsrA act: -13; sPLA2-III inh: 6; MsrA conf: 2

Results for Cc1nc2c(C(=O)O)cnn2c(C)c1Cc1ccccc1F ?
MsrA inhibitor: 1; rCAG RNA binder: 2; MsrA act: -4; sPLA2-III inh: 3

What do the screens show for `COC(=O)c1[nH]c2cc(OC)c(OC)cc2c1NC(=O)Oc1ccccc1`?
MsrA inhibitor: 5.0*; rCAG RNA binder: -3; MsrA act: -4; sPLA2-III inh: 12; MsrA conf: 1

How did O=C(N/N=C/C=C/c1ccccc1)C(O)c1ccccc1 (configuration not stated) do in these assays?
MsrA inhibitor: 0; rCAG RNA binder: -3; MsrA act: -5; sPLA2-III inh: 4

Results for O=C(NCc1ccccc1)C1Nc2ccc(OC(F)(F)F)cc2C2C=CCC12 (configuration not stated) ?
MsrA inhibitor: 0; rCAG RNA binder: 34; MsrA act: -2; sPLA2-III inh: 11

How did COc1ccccc1/C=C1\SC(=S)N(CCC(=O)NNC(=O)c2ccccc2OC)C1=O do in these assays?
MsrA inhibitor: 0; rCAG RNA binder: 6; MsrA act: -2; sPLA2-III inh: 16

Results for COc1cc(/C=C/c2ccc3cccc(O)c3n2)ccc1O ?
MsrA inhibitor: 2; rCAG RNA binder: 20; MsrA act: -5; sPLA2-III inh: -13

What do the screens show for `Cc1cc(C)n(-c2ccc(Cl)c(C(=O)NCc3ccccc3)n2)n1`?
MsrA inhibitor: -1; rCAG RNA binder: -3; MsrA act: -5; sPLA2-III inh: 1

How did O=C(Nc1nc2cc3c(cc2s1)OCCO3)c1ccco1 do in these assays?
MsrA inhibitor: 4.7*; rCAG RNA binder: 2; MsrA act: -11; sPLA2-III inh: 0; MsrA conf: 4.7*

How did O=C(Nc1nccs1)c1cnc2sccn2c1=O do in these assays?
MsrA inhibitor: 5.8*; rCAG RNA binder: 2; MsrA act: -10; sPLA2-III inh: -6; MsrA conf: 5.7*

What do the screens show for `CSc1ccc(/C=N/n2nnnc2N)cc1`?
MsrA inhibitor: 5.3*; rCAG RNA binder: 2; MsrA act: -5; sPLA2-III inh: -3; MsrA conf: 5.2*

Results for C=CCc1cc(/C=C2/NC(=O)NC2=O)cc(OCC)c1O ?
MsrA inhibitor: 4.8*; rCAG RNA binder: 2; MsrA act: -5; sPLA2-III inh: -4; MsrA conf: 4

Results for COc1ccc(CCNC(=O)c2ccccc2NC(=O)c2ccco2)cc1OC ?
MsrA inhibitor: -1; rCAG RNA binder: -1; MsrA act: 0; sPLA2-III inh: -2
